Screens from PubChem.
Only some compounds are listed: those with a hit (about 9.2% of all), similar ones and a draw of the others.
Rab9 prom act: Rab9 promoter activation | AID 485297 | 320,000 tested, 2.8% active | Potency, µM (top dose mostly 9.22 µM), hits mostly activators | Huh7 Rab9 promoter-luciferase reporter, luminescence, 24 h; also: nearly all actives have a fitted effect of over 60% in size
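Cell-based reporter: Huh7 stable for Rab9 promoter-driven luciferase, plated in reduced-serum medium with 10% FBS at 1500 cells/well, compound-treated 24 h at 37 °C, luminescence read after 10 min reagent.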
NPC1 prom act: activates the NPC1 promoter. Huh7 NPC1 promoter luciferase reporter, 24 h. Potency, µM (top dose mostly 9.22 µM), actives largely listed as activators. 320,000 tested, 2.4% active. AID 485313; also: nearly all actives have a fitted effect of over 60% in size
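Luminescence read-out of NPC1 promoter-driven luciferase in stably transfected Huh7 cells; compounds delivered in DMSO and left 24 h at 37C, 5% CO2, qHTS titration format.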
ELG1 DNA repair: inhibitors of ELG1-dependent DNA repair in HEK293T cells; Potency, µM (series often up to 46.1 µM), hits mostly inhibitors; 330,000 tested, 2.3% active; AID 504467; HEK293T ELG1-luciferase reporter, luminescence, 16 h; DNA damage induced by 5-fluorouridine; also: nearly all actives have a fitted effect of over 55% in size
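HEK293T cells expressing luciferase-tagged ELG1 (2,000/well) received 5-Fluorouridine plus compound or DMSO for 16 hr at 37 °C. Luciferase was read by ONE-Glo luminescence after 30 min at room temperature.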
FLuc modulator: firefly luciferase modulation, counter-screen for miR-21 project | P08659 | purified FLuc, Km substrates, luminescence inhibition | Potency, µM (titrated, usually from 57.5 µM), hits mostly inhibitors | 360,000 tested, 6.9% active; also: nearly all actives have a fitted effect of over 55% in size
Target sequence (P08659 whole entry, looked up): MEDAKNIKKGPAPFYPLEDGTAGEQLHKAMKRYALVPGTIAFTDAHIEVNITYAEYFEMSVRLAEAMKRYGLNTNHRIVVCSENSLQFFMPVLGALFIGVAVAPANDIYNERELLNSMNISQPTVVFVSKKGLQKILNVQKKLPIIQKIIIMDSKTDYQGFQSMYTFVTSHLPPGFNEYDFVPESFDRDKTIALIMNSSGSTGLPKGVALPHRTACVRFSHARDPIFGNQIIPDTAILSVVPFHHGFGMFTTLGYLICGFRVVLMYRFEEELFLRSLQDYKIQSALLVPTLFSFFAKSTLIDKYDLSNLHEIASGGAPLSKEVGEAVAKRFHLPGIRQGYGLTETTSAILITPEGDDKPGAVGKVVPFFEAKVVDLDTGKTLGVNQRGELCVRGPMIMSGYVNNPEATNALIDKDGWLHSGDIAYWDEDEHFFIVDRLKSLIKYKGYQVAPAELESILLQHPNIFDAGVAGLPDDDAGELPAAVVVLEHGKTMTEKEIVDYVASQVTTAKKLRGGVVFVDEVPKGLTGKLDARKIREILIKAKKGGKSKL
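Purified P. pyralis luciferase, 10 nM final, with Km-level 10 uM D-luciferin and 10 uM ATP in 50 mM Tris acetate pH 7.5, 10 mM Mg acetate, 0.01% Tween-20, 0.05% BSA; 6-point qHTS titration about 60 µM downward; luminescence read.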
SMN2 splice enh: increases expression of the SMN2 splice variant | HEK293 SMN2-luciferase splicing reporter, luminescence, 30-36 h | Potency, µM (titrated, usually from 46.1 µM), actives largely listed as activators | 210,000 tested, 2.8% active; also: nearly all actives have a fitted effect of over 55% in size
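HEK293 cells carry an SMN2 minigene-luciferase reporter in which exon 7 inclusion puts luciferase in frame. Cells were seeded at 2000 cells/well, attached for 10-12 hours, then exposed to compounds for 30-36 hours at 37C before ONE-Glo luminescence.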
ELG1 genotoxic: genotoxicity induction in ELG1-luciferase HEK293T cells | HEK293T ELG1-luciferase reporter, luminescence, 16 h | Potency, µM (doses to about 46 µM), most hits filed as activators | 330,000 tested, 1.3% active | AID 504466; also: nearly all actives have a fitted effect of over 60% in size
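Reporter readout depends on ELG1 protein level, which increases with genetic stress. After 16 hr compound exposure at 37 °C, luciferase activity was quantified using ONE-Glo.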
Each line names hits and unclear results; the compound was inactive in the other large screens. Calls follow the shape of the dose curve; as a rule, active = well fitted curve in the direction sought with a large enough effect; inconclusive = small, poorly fitted or top-dose-only effect, or another doubt; inactive = no such curve, though single readings can be large; an effect the other way counts as inactive or inconclusive.

O=C(NCCO)c1ccc2c3n(nc2c1)-c1ccc(Cl)cc1CO3	Rab9 prom act 3.5µM, NPC1 prom act 2µM, ELG1 DNA repair inconclusive, FLuc modulator 6µM, ELG1 genotoxic inconclusive (no result: SMN2 splice enh)
CCOc1cnc(-c2ccc(Cl)cc2)o1	ELG1 DNA repair inconclusive, FLuc modulator 21µM
[O-][n+]1c(CN2CCCCC2)nc2cccc3c2c1-c1ccccc1-3	none (no result: Rab9 prom act, NPC1 prom act, ELG1 DNA repair, FLuc modulator, ELG1 genotoxic)
O=C(Nc1ccc([N+](=O)[O-])cc1)Nc1ccon1	none (no result: SMN2 splice enh)
Cc1cc(N=Nc2ccc(Cl)cc2)cc(CN2CCCC2)c1O	FLuc modulator inconclusive (no result: SMN2 splice enh)
CN(C)S(=O)(=O)c1cc(NC(=O)COC(=O)CCSc2ccc(Cl)cc2)ccc1Cl	FLuc modulator inconclusive
CCCCCOc1ccc(Cl)cc1CN1CCOCC1	Rab9 prom act inconclusive, ELG1 DNA repair inconclusive, FLuc modulator 15µM, ELG1 genotoxic 21µM
Cc1cc(C=C(C#N)C#N)c(C)n1-c1ccccc1	Rab9 prom act inconclusive, NPC1 prom act inconclusive, ELG1 DNA repair inconclusive, FLuc modulator 4.8µM
CCCNC(=O)c1c(N)n(-c2cccc(OC)c2)c2nc3ccccc3nc12	ELG1 DNA repair 16µM
Cc1ccc(F)c(Cn2cnc3c(cnn3C(C)(C)C)c2=O)c1Cl	ELG1 DNA repair inconclusive, FLuc modulator inconclusive (no result: SMN2 splice enh)
Cc1nn(-c2ccc(N3CCCC3)nn2)c(C)c1CCC(=O)Nc1ccc(F)cc1F	none (no result: Rab9 prom act, NPC1 prom act, ELG1 DNA repair, SMN2 splice enh, ELG1 genotoxic)
COc1ccccc1NC(=O)N1CCc2[nH]c3ccc(Cl)cc3c2C1	ELG1 DNA repair 16µM
COc1ccc(C)cc1S(=O)(=O)Nc1cccc(-c2ccc(N3CCC(C)CC3)nn2)c1	FLuc modulator 2.39µM (no result: Rab9 prom act, NPC1 prom act, ELG1 DNA repair, SMN2 splice enh, ELG1 genotoxic)
CC(C)C(=O)N1CCC(n2nccc2NC(=O)CCc2ccccc2)CC1	none (no result: SMN2 splice enh)
Cn1ccc2cc(S(=O)(=O)N3CCC(C(=O)NCCc4ccccc4)CC3)ccc21	none (no result: Rab9 prom act, NPC1 prom act, ELG1 DNA repair, SMN2 splice enh, ELG1 genotoxic)
CCOC(=O)N1CCN(C(=O)CSc2nc(-c3cccc(C)c3)ns2)CC1	FLuc modulator 16.9µM
O=C(N/N=C/c1cc([N+](=O)[O-])ccc1O)C1CC1	ELG1 DNA repair 18µM (no result: SMN2 splice enh)
COc1ccc(CN(C)C(=O)c2ccc(COc3ccccc3)cc2)c(OC)c1	ELG1 DNA repair inconclusive (no result: SMN2 splice enh)
Cc1cccc(/C=N/NC(=O)c2ccc3c(c2)OCCO3)c1O	Rab9 prom act 0.5µM, NPC1 prom act 0.89µM, ELG1 DNA repair inconclusive, FLuc modulator 0.38µM, ELG1 genotoxic 0.13µM (no result: SMN2 splice enh)
Cc1ccc(C(CC(=O)O)NC(=O)CN2C(=O)c3ccccc3C2=O)cc1 (configuration not stated)	none (no result: SMN2 splice enh)
CCN(CC)S(=O)(=O)c1ccc(N2CCOCC2)c(NC(=O)c2c3c(nc4ccccc24)CCC3)c1	ELG1 DNA repair 13µM
COc1cc(/C=N\NS(=O)(=O)c2ccccc2)cc(OC)c1OC	none (no result: SMN2 splice enh)
O=C(Nc1ccccc1)Nc1ccccc1C(=O)NCC1CC1	FLuc modulator 15µM (no result: SMN2 splice enh)
COc1cccc(/C=C(\C#N)c2nc3ccc(C)cc3[nH]2)c1	FLuc modulator 3.4µM (no result: Rab9 prom act, NPC1 prom act, ELG1 DNA repair, ELG1 genotoxic)
CN(C)c1ccnc2sc(C(=O)NCc3ccccc3)c(N)c12	ELG1 DNA repair inconclusive, FLuc modulator inconclusive, ELG1 genotoxic inconclusive (no result: SMN2 splice enh)
O=S(=O)(CCN1CCCCC1)Oc1ccc(Cl)cc1Cl	none (no result: SMN2 splice enh)
Cc1c(CC(=O)NCC(=O)NCC(=O)O)c(=O)oc2c(C)c3oc4c(c3cc12)CCCC4	FLuc modulator inconclusive (no result: SMN2 splice enh)
COc1ccc(NC(=O)C(C)N2c3cccc4cccc(c34)S2(=O)=O)cc1 (configuration not stated)	ELG1 DNA repair inconclusive
CCc1ccccc1-n1c(SCC(=O)Nc2ccc3c(c2)OCCO3)nc2[nH]ncc2c1=O	ELG1 DNA repair inconclusive, FLuc modulator 17µM, ELG1 genotoxic inconclusive
Cc1ccccc1C(=O)NC(CC(C)C)C(=O)OCc1cc(=O)n2cc(Br)ccc2n1 (configuration not stated)	Rab9 prom act inconclusive, NPC1 prom act 4µM, ELG1 DNA repair inconclusive, FLuc modulator 13µM, SMN2 splice enh 11µM, ELG1 genotoxic inconclusive
COCCn1c(=S)[nH]c2cc(C(=O)N3CCN(c4cccc(Cl)c4)CC3)ccc2c1=O	ELG1 DNA repair inconclusive (no result: SMN2 splice enh)
